{"source": "PubChem BioAssay (EPA / NIEHS)", "note": "Calls of active or inactive are those of the source. The calls were made as follows: active = hit-call score of the fitted dose curve at least 0.9, where 1 is the maximum; inactive = score below 0.9."}
{"experiment": "CEETOX_H295R_DOC: CeeTox H295R High-throughput Steroidogenesis Assay for DOC (AID 2283439)", "conditions": "actives raise or lower the signal", "protocol": "CEETOX_H295R is a cell-based, multiplexed-readout assay that uses H295R, a human adrenal gland cell line, with measurements taken at 48 hours after chemical dosing in a 96-well plate.CEETOX_H295R_DOC is one of 23 assay component(s) measured or calculated from the CEETOX_H295R assay. It is designed to make measurements of hormone induction, a form of inducible reporter, as detected with absorbance signals by HPLC-MS-MS technology.Data from the assay component CEETOX_H295R_DOC was analyzed into 1 assay endpoint. This assay endpoint, CEETOX_H295R_DOC, was analyzed with bidirectional fitting relative to DMSO as the negative control and baseline of activity. Using a type of inducible reporter, gain or loss-of-signal activity using HPLC-MS-MS was used to understand synthesis of 11-Deoxycorticosterone in H295R cell line at 48hr of chemical exposure. To generalize the intended target to other relatable targets, this assay endpoint is annotated to the steroid hormone intended target family, where the subfamily is glucocorticoids.\nCell culture and media preparation procedures were conducted in accordance with OECD Test No. 456 guidelines, with minor modifications. H295R cells (ATCC CRL-2128) were expanded for 5 passages and frozen in batches in liquid nitrogen. Prior to the steroidogenesis assay, H295R cells were thawed and passed at least 4 times. The maximum passage was 10. Cells were maintained in a 1:1 mixture of DMEM/F12 supplemented with 5ml/L ITS+ Premix (BD Bioscience) and 12.5 ml/L Nu-Serum (BD Bioscience). After seeding cells into 96-well plates at 50-60% confluency, cells were allowed to adhere overnight. Prior to chemical testing, culture medium was replaced with 175 uL medium containing 10 uM forskolin to stimulate steroidogenesis for 48 hours. Following prestimulation, forskolin medium was replaced with medium containing test chemical solubilized in DMSO (ensuring a final concentration of 0.1% DMSO). Test chemicals were incubated for 48 hours, then the medium was removed and split into 2 vials containing approximately 75uL each, and stored at -80 C prior to hormone analysis. For steroid quantification, media samples were shipped to OpAns, LLC (Durham, NC) on dry ice, and samples were thawed to room temperature prior to liquid-liquid extraction. Steroid hormones were extracted from media samples using methyl tertbutyl ether (MTBE). An extra derivatization with dansyl chloride was included for estrogen (estrone and estradiol) detection only. Steroid hormones were separated by HPLC, eluted using a reverse phase C18 gradient with electrospray positive ionization, followed by quantification by tandem mass spectrometry (MS/MS). Data were acquired on a MassHunter Workstation Acquisition version B03.01 (Agilent Technologies, Inc.) and processed using MassHunter Quantitative Analysis for QQQ. Accuracy was determined for each hormone analyte from 3 standards to determine upper and lower limits of quantification (ULOQ and LLOQ, respectively) using a 7-point standard curve. Precision and accuracy of the extraction and quantification methods were calculated as the percent relative standard deviation (%RSD) of the spiked standards and percent spiked standard recovered, respectively. […] Test medium was removed following chemical exposure, and cell viability was evaluated in the same wells by MTT. MTT procedures were as follows: after removal of test medium, 500 uL of 0.5 mg/ml of 3-[4,5-dimethylthiazol-2-y]2,5-diphenyltetrazoliumbromide solution was added to the cells. Following a 4-hour incubation at 37 C and 5% CO2 to allow formazan-crystal formation, the MTT solution was removed and blue formazan salt crystals were solubilized using 500uL anhydrous isopropanol with shaking for 20 minutes. Absorbance was read at 570 and 650nm using a Packard Fusion microplate reader. Background correction of absorbance units was used to determine percent change relative to controls. […]"}
{"compound": "CCCCCCCCN(C)C", "outcome": "inactive"}
{"compound": "COc1cc2c(c(OC)c1OC)-c1ccc(OC)c(=O)cc1[C@@H](NC(C)=O)CC2", "outcome": "inactive"}
{"compound": "Nc1ccn([C@@H]2O[C@H](CO)[C@@H](O)[C@@H]2O)c(=O)n1", "outcome": "inactive"}
{"compound": "CC[C@H](C)C(=O)O[C@H]1C[C@H](O)C=C2C=C[C@H](C)[C@H](CC[C@@H](O)C[C@@H](O)CC(=O)O)[C@H]21", "AC50": "2.7 µM (active)"}
{"compound": "CCN(CC)C(=S)SSC(=S)N(CC)CC", "outcome": "inactive"}
{"compound": "CC(C)c1nnc2ccc(-c3ocnc3-c3cc(F)ccc3F)cn12", "outcome": "inactive"}
{"compound": "CCCOc1ccc(S(=O)(=O)N2CCN(CC)CC2)cc1-c1nc2c(CC)n(Cc3ccccn3)nc2c(=O)[nH]1", "outcome": "inactive"}
{"compound": "CCn1nc(C)c2c1C(=O)NCC(c1ccc(O)cc1)=N2", "AC50": "50 µM (active)"}
{"compound": "C=CCc1cc(S(=O)(=O)c2ccc(O)c(CC=C)c2)ccc1O", "AC50": "0.673 µM (active)"}
{"compound": "C[C@@H](Oc1ccc(CNC(=O)c2cccnc2Oc2ccc3c(c2)OCO3)c(F)c1)C(=O)O", "outcome": "inactive"}
{"compound": "CCCCC(CC)C(=O)OCCOCCOCCOC(=O)C(CC)CCCC", "note": "(stereo not drawn)", "outcome": "inactive"}
{"compound": "c1ccc2c(c1)-c1cccc3c1c-2cc1ccccc13", "AC50": "1.84 µM (active)"}
{"compound": "C[C@]12C=CC(=O)C=C1CC[C@H]1[C@@H]3C[C@@H](O)[C@](O)(C(=O)CO)[C@@]3(C)C[C@H](O)[C@@]12F", "AC50": "11.2 µM (active)"}
